Laboratory results as given in PubChem BioAssay (NCATS).
“And” between values parts separate entries of the source, which are not always exact repeats. Equal entries are not always repeated. Inconclusive results are not listed. Values without a mark were called inactive. The source made the active and inactive calls. The call rests on the fitted dose curve; in most records, active means well fitted inhibition curve with a large enough effect; inconclusive means small, poorly fitted or top-dose-only effect; inactive means no such curve, though single readings can be large or run the other way.

Test: Primary qHTS for inhibitors of nuclear receptor binding SET domain protein 2 (NSD2) in an RCH-ACV wild type WT cells (2C) (AID 1645877); further: nearly all actives have a fitted effect of over 70% in size
Details: RCH-ACV (leukaemia line) NSD2 WT (2C) viability, CellTiter-Glo, 72 h; series mostly up to 44.9 µM; activity change, negative = cell killing: at the top concentration
Description: Assay Provider: Jonathan D. Licht, MD
University of Florida College of Medicine, Gainesville, FL
Mutations in epigenetic regulators are common in relapsed pediatric acute lymphoblastic leukemia (ALL). Here, we uncovered the mechanism underlying the relapse of ALL driven by an activating mutation of the NSD2 histone methyltransferase (p.E1099K). […] Correction of this mutation restored glucocorticoid sensitivity. The transcriptional response to glucocorticoids was blocked in NSD2 mutant cells due to depressed glucocorticoid receptor (GR) levels and the failure of glucocorticoids to autoactivate GR expression. […] Pre-treatment of NSD2 p.E1099K cell lines and PDX samples with PRC2 inhibitors reversed glucocorticoid resistance in vitro and in vivo.
High-throughput drug screening of isogenic RCH-ACV cell lines was performed at the National Center for Advancing Translational Science (NCATS), National Institutes of Health as previously described (1). Briefly, isogenic RCH-ACV NSD2 p.E1099K mutant (9B) and WT cells (2C) were plated at 500 cells/well in a 1536-well plate with a 72-hour incubation with compounds prior to addition of CellTiter-Glo to assess cell viability. NCATS libraries screened include: NPC, MIPE 5.0, Kinase and NPACT. To determine compound activity in the qHTS assay, the concentration-response data for each sample was plotted and modeled by a four-parameter logistic fit yielding IC50 and efficacy (maximal response) values. The area under the curve (AUC) of the dose-response curve ensures both efficacy (magnitude of cell killing) and potency (concentration that elicits cell killing) are accounted for in the analysis of activity.
1. Tobie D Lee, Olivia W Lee, Kyle R Brimacombe, Lu Chen, Rajarshi Guha, Sabrina Lusvarghi, Bethilehem G Tebase, Carleen Klumpp-Thomas, Robert W Robey, Suresh V Ambudkar, Min Shen, Michael M Gottesman, Matthew D Hall. A High-Throughput Screen of a Library of Therapeutics Identifies Cytotoxic Substrates of P-glycoprotein. Mol Pharmacol. 2019, Nov;96(5):629-640.
On the % scale 0 is the no-effect control and ±100 the full control effect.

SMILES	activity change, negative = cell killing	outcome	Potency
CCCCCCn1c(=O)c2c(ncn2C)n(C)c1=O	-3.32%	–	–
CC(NC(CCc1ccccc1)C(=O)O)C(=O)N1C(=O)N(C)CC1C(=O)O (stereo not given)	–	inactive	–
Cc1cccc(C)c1NC(=O)c1cc(S(N)(=O)=O)c(Cl)cc1O	-8.83%	–	–
O=C(O)C1CCC1	2.88%	–	–
Cc1cc(=O)oc2cc(O[C@@H]3SC[C@@H](O)[C@H](O)[C@H]3O)ccc12	–	inactive	–
COc1cc2c(cc1OC)CN(C(=O)[C@H](C)N[C@@H](CCc1ccccc1)C(=O)O)[C@H](C(=O)O)C2	-2.2%	–	–
CC(=O)O[C@@H]1CC2C3CCc4cc(OC(=O)c5ccccc5)ccc4C3CCC2(C)[C@H]1OC(C)=O (stereo not given in full)	-2.68%	–	–
CC(=O)OCC(=O)Nc1cc(C#N)cc(NC(=O)COC(C)=O)c1Cl	-1.1%	–	–
Nc1ncnc2nc[nH]c12	-2.13%	–	–
Cc1cc2nc3ccc(=[N+](C)C)cc-3sc2cc1N	–	–	1.06 µM (active)
CCc1cccc2c(CCO)c[nH]c12	6.05%	–	–
COc1ccccc1N1CCN(CC(O)COc2cc(OC)c(OC)c(OC)c2)CC1 (stereo not given)	–	inactive	–
Cn1cnc2c(NCc3ccccc3)nc(NCCO)nc21	-21%	–	–
C[C@H](CN1CCCC1)C(=O)c1ccc(C(F)(F)F)cc1	–	–	6.68 µM (active)
CCC(=O)O[C@]1(C(=O)COC)[C@@H](C)C[C@H]2[C@@H]3CCC4=CC(=O)C=C[C@]4(C)C3(F)[C@@H](O)C[C@@]21C (stereo not given in full)	–	–	0.0033 µM (active)
CC1c2ccccc2CN1NC(=O)c1ccc(Cl)c(S(N)(=O)=O)c1 (stereo not given)	-5.5%	–	–
CCOC(=O)c1ccc(OCCN2C[C@H](O)[C@@H](O)[C@H](O)[C@H]2CO)cc1	-4.43%	–	–
CCOC(=O)CN1CCCC1=O	1.63%	–	–
O=C(Oc1ccccc1)c1ccccc1O	–	inactive	–
O=[N+]([O-])c1nccn1CO[C@@H](CO)[C@H](O)CO	-5.86%	–	–

SMILES	activity change, negative = cell killing	outcome	Potency
CO/N=C(\C(=O)O)c1csc(NC(=O)CCl)n1	–	inactive	–
C[C@H]1C[C@H](O)c2ccsc2S1(=O)=O	–	inactive	–
CC(C)(C)C1CCC(CC2=C(O)c3ccccc3C(=O)C2=O)CC1 (stereo not given)	–	–	9.44 µM (active)
COc1ccc2c(c1)CCCC2=O	–	inactive	–
NC(=O)NC1N=C([O][Al])NC1=O (stereo not given)	-0.0232%	–	–
COc1ccc(/C(C)=C/C(=O)O)c(OC)c1	–	inactive	–
NCC[C@H](O)C(=O)N[C@@H]1C[C@H](N)[C@@H](O[C@H]2O[C@H](CN)[C@@H](O)[C@H](O)[C@@H]2O)[C@H](O)[C@@H]1O[C@H]1O[C@H](CO)[C@@H](O)[C@H](N)[C@@H]1O	-24.5% [at 0.588 µM]	–	–
C=CCOc1cc(Cl)ccc1C(=O)NCCN(CC)CC	-1.36%	–	–
Oc1ccccc1-c1nnco1	–	inactive	–
COc1ccccc1OCC1CNC(=O)O1 (stereo not given)	7%	–	–
Cc1ccc2c(Cl)cc(Cl)c(O)c2n1	–	inactive	–
CCCCC(=O)OCC(=O)[C@H]1[C@H](C)C[C@H]2[C@@H]3C[C@H](F)C4=CC(=O)C=C[C@]4(C)[C@@]3(F)[C@@H](O)C[C@@]21C	–	–	0.0033 µM (active)
CN(C)CCN(Cc1ccsc1)c1ccccn1	5.27%	–	–
CN1CCN(N)CC1	-1.24%	–	–
CCCC(CCC)(C(=O)OCC)C(=O)OCC	4.72%	–	–
NS(=O)(=O)c1ccc(N2CCCCS2(=O)=O)cc1	5.39%	–	–
O=[N+]([O-])c1ccc(O)c2ncccc12	–	–	841 nM (active) and 6.61 µM (active)
CN1Cc2cc(C(=O)N3CCC(C4CCNCC4)CC3)ccc2NC(CC(=O)O)C1=O (stereo not given)	–	inactive	–
OC1(c2ccc(Cl)c(C(F)(F)F)c2)CCN(CCCC(c2ccc(F)cc2)c2ccc(F)cc2)CC1	–	–	4.73 µM (active) and 4.59 µM (active)
O=C(Oc1ccccc1)c1cccc(C(=O)Oc2ccccc2)c1	-16.7% [at 91.9 µM]	–	–
